Source: PubChem BioAssay (NCI)
Values joined by “and” are separate entries in the source; they are usually repeats but may differ in a detail not shown here. Equal values may be shown once. This is part of a sample that, as a whole, favours compounds with a hit. Of some 79,000 tested, about 15% had one in any assay. A number with no mark means an inactive call. Active and inactive are the calls of the source. No stated cut-off is given here; in the data, active means growth inhibition above about 70%; inactive means the rest.

Legend:
[1] = NCI Yeast Anticancer Drug Screen. Data for the rad50 strain (AID 155);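 further: 0% = growth of vehicle-only cultures of the same strain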; conditions: S. cerevisiae rad50 strain growth inhibition; at 50.0 µM; stronger effect = higher value
Method in brief: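 Genetically altered yeast (DNA repair pathway); compound treatment; growth inhibition vs vehicle ctrl.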

[2] = NCI Yeast Anticancer Drug Screen. Data for the mec2-1 strain (AID 157); conditions: S. cerevisiae mec2-1 strain, at 50.0 µM, stronger effect = higher value
Method in brief: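 Test agents were screened against the mec2-1 yeast strain, with defined DNA repair or cell cycle alteration. Growth was scored as inhibition against vehicle-only controls.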

[3] = NCI Yeast Anticancer Drug Screen. Data for the sgs1 mgt1 strain (AID 161);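 further: 0% = growth of cultures given vehicle only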; conditions: S. cerevisiae sgs1 mgt1 strain, at 50.0 µM, stronger effect = higher value
Method in brief: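 Inhibition of yeast growth, normalised to vehicle-treated controls, is reported for a strain bearing genetic alterations in DNA damage repair.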

[4] = NCI Yeast Anticancer Drug Screen. Data for the cln2 rad14 strain (AID 165);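 further: 0% = growth equal to vehicle treated cultures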; conditions: S. cerevisiae cln2 rad14 strain, at 50.0 µM, stronger effect = higher value
Method in brief: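 Growth of compound-exposed yeast (cln2 rad14 genotype) measured and expressed as inhibition relative to vehicle.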

[5] = NCI Yeast Anticancer Drug Screen. Data for the bub3 strain (AID 167); conditions: S. cerevisiae bub3 mutant strain, at 50.0 µM, stronger effect = higher value
Method in brief: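 Yeast carrying a defined mutation is treated with each compound, and growth is compared with that of vehicle-exposed cells to give inhibition.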

[6] = NCI Yeast Anticancer Drug Screen. Data for the mlh1 rad18 strain (AID 175); conditions: S. cerevisiae mlh1 rad18 strain growth inhibition; at 50.0 µM; stronger effect = higher value
Method in brief: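 In this whole-cell yeast screen, a strain with altered DNA damage repair is challenged with compound, and its growth is measured against matched vehicle-treated controls.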

Compound | growth inhibition [1] | growth inhibition [2] | growth inhibition [3] | growth inhibition [4] | growth inhibition [5] | growth inhibition [6]
N#CC(C#N)=Cc1ccccc1F | 15.5% | 7.1% | 12.2% | 15.2% | 10.6% | 12.7%
CC(C)(C)N1OC1C(Cl)(Cl)Cl (stereo not given) | -20.6% | -9.55% | -23% | -18.3% | -4.95% | 10.4%
Cc1nnc2cc3ccccc3cn12 | 21% | 9.45% | 26.4% | 9.45% | 21.9% | 18.1%
COc1cc(C2c3cc4c(cc3OC(NCCO)C2C)OCO4)cc(OC)c1O (stereo not given) | 6.1% | -11.5% | -14.3% | 9.25% | -18.1% | -0.65%
COC1=CC2C3Cc4c(-c5cc(OC)c(O)c6c5CC5C7C=C(OC)C(=O)CC67CCN5C)cc(OC)c(O)c4C2(CCN3C)CC1=O (stereo not given) | -2.7% and -3.05% | 1.25% and 2.55% | -2.75% and -13.1% | 0.25% and -10.2% | -2.45% and -0.65% | 3.7% and 12.1%
CC(NC1=NCCO1)c1ccco1 (stereo not given) | 4.45% | 9.15% | 13.2% | 30% | 6.7% | -75.8%
C(#Cc1ccccc1)c1ccccc1.[C-]#[O+].[C-]#[O+].[C-]#[O+].[C-]#[O+].[C-]#[O+].[C-]#[O+].[Co].[Co] | 42.4% | 28.1% | 42.4% | -3.55% | 5.2% | 53.2%
CN1CC=C(OP(=O)(NCc2ccccc2)N(CCCl)CCCl)CC1 (stereo not given) | -6.25% | -12.8% | 0.9% | -3.1% | -17.4% | -34%
CC1(C)N=C(N)N=C(N)N1c1ccc(CCc2cccc(Cl)c2S(=O)(=O)F)c(Cl)c1 | 99.5% (active) | 99.7% (active) | 99.7% (active) | 99.3% (active) | 99% (active) | 99.5% (active)
O=C(Nc1ccc(O)cc1)c1c(O)[nH]c(=S)[nH]c1=O | -11.7% | -13.1% | 6.25% | -56.5% | 1.7% | 4.65%
C=CC12CN(C)C3C4COC(CC41)C1(C(=O)Nc4ccccc41)C32 (stereo not given) | 1.25% and -22.5% | -3.3% and -18.6% | -7.35% | -13.5% | -11.6% | 29.2% and -19.2%
CCN(CC)CCN(Cc1ccccc1)C(=O)C(O)(c1ccccc1)c1ccccc1 | -0.4% | -23.6% | -4.05% | -39.4% | -1.5% | -24.6%
Oc1cccc2cccnc12.[Cr] | 6% | -0.65% | -7.65% | -7% | -16.9% | -9.65%
CCCCCCCN1CCC(C(=O)CC)(c2cccc(O)c2)CC1 | 21.6% | 21.4% | 33.5% | -2.75% | 15.9% | 30.6%
CCCCSP(=S)(SCCCC)SCCCC | 36.6% | 15.1% | 38.5% | -20.2% | 10.1% | 42%
CS(=O)(=O)CCC(N)P(=O)(O)O (stereo not given) | -45.9% | -47.9% | -48.5% | -9.4% | -21.8% | -30.8%
COC(C(=O)O)(c1ccccc1)c1ccccc1 | -24.8% | -18.9% | 1.05% | -33.9% | -9.2% | -0.35%
C[N+](C)(C)C | -0.3% and 4.95% and -7% | 14.2% and -39% and -9.3% | -5.75% and -25.2% and 8.3% | -16.5% and 6.35% and 2.35% | 21.4% and -8.1% and 8.75% | -1.65% and -19.1% and -2.9%
C[C@@H]1C[C@@]2(O[C@@H]2C)C(=O)O[C@@H]2CCN3CC=C(COC(=O)[C@]1(C)O)[C@H]23 | -4.5% | -16.2% | -7.95% | 13.3% | -4.9% | -75%
CC1(C)N=C(NN=C2CCCCC2)SP1(=O)NNc1ncccn1 (stereo not given) | 30.1% | 11.7% | 25.8% | 1.95% | 15.1% | 23.2%
COC1C(=[N+]=[N-])C(=O)NC(=O)N1C (stereo not given) | 21% | -3.4% | 34.9% | -7.65% | 20.3% | 20.5%
COc1ccc(C(OCC2OC(n3ccc(NC(=O)c4ccccc4)nc3=O)CC2OP2(=S)SCCS2)(c2ccccc2)c2ccc(OC)cc2)cc1 (stereo not given) | 10.6% | -13.1% | -4.1% | 10% | 37% | 78.7% (active)
COc1ccc(CC2OC3(CCCCC3)CC3CCCCN32)cc1 (stereo not given) | 23.2% | 13.9% | 11.5% | 7.65% | -5.6% | 6%
CCOC(=O)c1cc(N(CCCl)CCCl)ccc1OC(=O)CC | 3.95% | -6.9% | 19.7% | -32.2% | 5.85% | 30.1%
C(=Nc1ccccc1)C1CCCC[N-]1.C(=Nc1ccccc1)C1CCCC[N-]1.[Cu+2].[O-][Cl+3]([O-])([O-])O (stereo not given) | 90.5% (active) | 83.6% (active) | 65% | 92.5% (active) | 74.2% (active) | 88% (active)
